# Screening data: PubChem, NMMLSC
# An excerpt weighted towards active compounds, which were near 1.8% of everything screened.
# Exocytosis inh: LAMP-1 surface exposure blockers, TALL-104 cells – cell-based, flow cytometry, MLPCN library, primary screen; TALL-104 LAMP-1 surface exposure; cells stimulated with thapsigargin and PMA; inhibition, % at 10 µM; actives 0.66% (n = 360,000); AID 651702, 2012;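 active = inhibition above about 55%, limit read from the data; inconclusive = no clear call, values can overlap the other calls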
# ABCB6 inh 2: ABCB6 transporter inhibitors, primary screen, K562-ABCB6 cells, flow cytometry, MLPCN library | ATP-binding cassette sub-family B member 6 (Homo sapiens), Q9NP58 | K562-ABCB6 porphyrin accumulation, 1 h; stronger effect = lower value | fluorescence ratio to DMSO, % at 10 µM | actives 0.19% (n = 360,000) | AID 602162, 2011;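 active = fluorescence ratio to DMSO below 75%, the collection mean minus 3 SD; inconclusive = too few cells collected in the well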;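 also: signal is porphyrin accumulated inside mitochondria; lower ratio means ABCB6 inhibition with less porphyrin fluorescence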
# Target sequence (Q9NP58 whole entry, looked up): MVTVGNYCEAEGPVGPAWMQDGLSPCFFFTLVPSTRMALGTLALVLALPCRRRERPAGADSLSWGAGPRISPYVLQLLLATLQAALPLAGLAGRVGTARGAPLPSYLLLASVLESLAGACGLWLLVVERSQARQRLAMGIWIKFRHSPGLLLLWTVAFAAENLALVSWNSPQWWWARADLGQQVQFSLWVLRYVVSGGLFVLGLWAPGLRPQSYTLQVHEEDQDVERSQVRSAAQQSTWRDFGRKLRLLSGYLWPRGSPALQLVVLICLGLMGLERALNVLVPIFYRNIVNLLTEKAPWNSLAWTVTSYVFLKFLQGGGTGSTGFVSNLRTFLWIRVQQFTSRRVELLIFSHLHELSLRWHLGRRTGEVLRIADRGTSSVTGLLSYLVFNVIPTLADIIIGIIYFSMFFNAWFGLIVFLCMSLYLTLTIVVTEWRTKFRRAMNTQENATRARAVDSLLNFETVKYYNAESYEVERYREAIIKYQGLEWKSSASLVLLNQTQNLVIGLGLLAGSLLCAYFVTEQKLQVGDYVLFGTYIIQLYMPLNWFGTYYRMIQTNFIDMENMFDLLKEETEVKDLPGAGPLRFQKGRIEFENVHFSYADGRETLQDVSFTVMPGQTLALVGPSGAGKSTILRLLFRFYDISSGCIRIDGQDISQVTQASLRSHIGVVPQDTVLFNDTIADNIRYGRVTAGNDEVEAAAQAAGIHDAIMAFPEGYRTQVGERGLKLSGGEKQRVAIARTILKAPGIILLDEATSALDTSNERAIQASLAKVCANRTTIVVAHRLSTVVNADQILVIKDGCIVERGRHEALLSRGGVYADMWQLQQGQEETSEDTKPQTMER
# Myeloid diff 2: induction of myeloid progenitor differentiation, primary screen, cell-based, flow cytometry, MLPCN library. ER-HoxA9 myeloid progenitors, lysozyme-GFP differentiation. calls only at 10 µM. actives 1% (n = 360,000);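 active = normalized GFP-positive differentiation at or above the plate's own cutoff, the solvent-only control mean plus 3 SD; inconclusive = no clear call, values can overlap the other calls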;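 also: cells exposed to compound for four days before flow analysis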
# Hits are given with their value; – = inactive; ? = inconclusive; · = no result given; + = active, no number; ! = not confirmed by another sample.
SMILES,Exocytosis inh,ABCB6 inh 2,Myeloid diff 2
CN(Cc1ccc2nsnc2c1)C(=O)C1CCC(=O)N(CCc2ccccc2)C1 (centres undefined),–,–,–
O=C1[C@@H]2[C@@H]3C[C@@H]([C@H]4ON=C(c5ccc(Cl)cc5)[C@@H]34)[C@@H]2C(=O)N1C1CCCCC1,–,–,–
Cc1ccc(CC(CC(=O)O)C(=O)NCC23CC4CC(CC(C4)C2)C3)cc1 (centres undefined),–,–,–
Cc1c(/C=N/Nc2nc3ccccc3[nH]2)c2ccccc2n1C,85,–,–
O=C(C[C@H]1C/C=C\C[C@H](NC(=O)OCC2c3ccccc3-c3ccccc32)C(=O)OC[C@H]2CCCN2C1=O)NCCO,59.0,–,–
CCn1c(SCC(=O)OCc2ccccc2)nnc1-c1ccco1,–,–,–
C=CCN1C(=O)S/C(=C/c2ccc(Sc3nc4ccccc4[nH]3)o2)C1=O,–,–,–
C[C@@H](c1ccccc1)N1C[C@H](COCc2ccccc2)Oc2cc(N3CC[C@@H](O)C3)ccc2S1(=O)=O,–,–,+
CC(=O)C1=C(C)NC(SCC(=O)c2ccc(Cl)cc2Cl)=C(C#N)C1c1ccco1 (centres undefined),–,–,–
O=C(NC1CCCCC1)c1cccc2c1C(=O)c1ccc(N3CCCC3)cc1S2(=O)=O,–,–,–
COc1ccc(/C=N/NC(=O)c2cccc(NC(=O)c3ccc(Cl)cc3)c2)c(OC)c1,–,–,+
Cc1ccc(-n2c(C)nnc2SCC(=O)N(C)c2c(N)n(Cc3ccccc3)c(=O)[nH]c2=O)cc1,–,–,–
NS(=O)(=O)c1ccc(NC(=O)COC(=O)Cc2c[nH]c3ccccc23)cc1,–,–,–
O=C(/C=C/c1ccc2ccccc2n1)c1cc(Cl)ccc1O,–,–,+
Cc1ccc([C@@H]2CC(=O)[C@@H]3CN(S(=O)(=O)c4ccccc4C)[C@H](c4ccc(Cl)cc4)C[C@@H]3N2S(=O)(=O)c2ccc(C)cc2)cc1,–,–,?
Cc1cccc(S(=O)(=O)c2c(N)n(Cc3ccco3)c3nc4ccccc4nc23)c1,–,–,+
O=C1S/C(=C/c2ccccc2F)C(=O)N1CCN=C1NS(=O)(=O)c2ccccc21,–,–,–
N/C(Cc1nc2ccccc2s1)=N\O,–,–,+
Cc1cc(C)nc(S/C=C/C(=O)c2ccccc2F)n1,62,–,?
O=P(c1ccccc1)(c1ccccc1)c1ccccc1C(Br)Br,–,–,–
O=C(Nc1cccc(F)c1)/C(=C/c1ccco1)NC(=O)c1ccco1,–,–,–
Cc1ccc(NS(=O)(=O)c2ccc(C(=O)N3CCN(c4ccccn4)CC3)cc2)cc1,–,–,–
N#Cc1c(N)n(CCNC(=O)c2ccc(Cl)cc2)c2nc3ccccc3nc12,–,–,–
CN1CCN(c2ccc(NS(=O)(=O)c3ccc(Cl)cc3)cn2)CC1,–,–,+
CCCCN(C(=O)c1cc(S(=O)(=O)N2CCCCC2)ccc1Cl)c1c(N)n(CC(C)C)c(=O)[nH]c1=O,–,–,–
SMILES,Exocytosis inh,ABCB6 inh 2,Myeloid diff 2
CC(C)CC(O)(CC(C)C)C(=O)NNc1ccccc1,–,–,–
Cc1cc(C(=O)NNC(=O)c2sccc2C)c(C)o1,–,–,–
COc1ccc(CCC(C)NCc2cccc(Br)c2)cc1 (centres undefined),–,–,–
O=C(/C=C/c1cn(CC(O)CN2CCCCC2)c2ccccc12)c1cccs1 (centres undefined),–,–,+
O=C1CCN(CCc2ccccc2)CCN1CCSc1ccccc1,–,–,–
CC(Oc1ccccc1)C(=O)Nc1nc(-c2ccccn2)cs1 (centres undefined),–,–,–
COc1ccccc1CNCC(=O)N1CC(=O)Nc2ccccc21,–,–,–
N#Cc1ccc(-c2ccccc2)nc1SCC(=O)c1cccc(Cl)c1,–,–,+
COCC(C)n1c(-c2ccc3c(c2)NC(=O)CO3)csc1=Nc1ccc(OC(F)F)cc1 (centres undefined),–,–,+!
CCOC(=O)c1ccc(S(=O)(=O)NNC(=O)Cc2csc(C)n2)cc1,–,–,–
O=C(CN1CCOCC1)NCC12CC3CC(CC(C3)C1)C2,–,–,+
O=C(Nc1ccc([N+](=O)[O-])cc1)c1ccccc1F,–,–,–
c1ccc(-c2csc3ncnc(NCC4COc5ccccc5O4)c23)cc1 (centres undefined),–,–,–
O=C1NC(=S)N/C1=C\c1ccccc1OCc1ccc(C(=O)O)cc1,–,–,–
COc1ccc(C(=O)C2CCCN(Cc3ccc4nonc4c3)C2)cc1F (centres undefined),–,–,–
CC1(C)CC2CC(C)(CN2C(=O)COC(=O)c2ccccc2C(F)(F)F)C1 (centres undefined),–,–,–
O=[N+]([O-])c1ccc2c(c1)C(N1CCN(CCO)CC1)Cc1ccc(F)cc1S2 (centres undefined),–,–,–
O=c1c2ccccc2nc2ccc(NCc3ccco3)nn12,–,–,–
CN(C)CCN(C)C1CN(Cc2ccc([N+](=O)[O-])cc2)S(=O)(=O)C1 (centres undefined),–,–,–
CCN(CC)c1c([N+](=O)[O-])c(=O)n(C)c2ccccc12,–,–,–
COc1ccc(C(NC(=O)/C=C\c2ccco2)c2ccc(OC)c(OC)c2)cc1 (centres undefined),–,61.0,–
CC1Cc2ccccc2N1Cc1cccc([N+](=O)[O-])c1 (centres undefined),–,–,–
O=C(CNC(=O)c1ccccc1F)NNC(=O)c1ccccc1O,–,–,+
CCOC(=O)c1cc2c(ccn2C)n1CC(=O)N(Cc1ccccc1)c1ccccc1,–,–,+
O=C(Cc1ccccc1F)Nc1cc(S(=O)(=O)N2CCCC2)ccc1Cl,–,–,–
SMILES,Exocytosis inh,ABCB6 inh 2,Myeloid diff 2
CCCCN1CCCCC1C(=O)Nc1c(C)cc(C)cc1C (centres undefined),–,–,–
Cc1[nH]ncc1-c1ccccc1Cl,–,–,–
C#CCOCCOCCOCCNc1nc(N2CCN(C(=O)[C@H](C(C)C)n3cc(CCO)nn3)CC2)nc(N2CCN(C(=O)[C@H]([C@@H](C)CC)n3cc(CCCCN)nn3)CC2)n1,–,–,–
COc1cc(NC(=O)N[C@@H](CCSC)C(=O)O)cc(OC)c1,–,–,–
CN(C)S(=O)(=O)c1ccc(N2C(=O)CC2(/C=C/c2ccccc2)C(=O)NC2CCCC2)cc1 (centres undefined),–,–,–
O=C(/C=C/c1ccnc2ccccc12)c1cccs1,–,–,–
CN(C)/C=C/C(=O)c1ccc(C(F)(F)F)cc1F,–,–,–
O=C(O)c1ccccc1C(=O)N1N=C(c2ccccc2)CC1c1ccccc1O (centres undefined),–,–,–
Cc1nn(-c2ccccc2)c(Cl)c1C(=O)OCC(=O)NCCc1ccccc1,–,–,–
CCN(CC)CCN1C(=O)C(=O)/C(=C(/O)c2ccc(OC)cc2)C1c1ccco1 (centres undefined),–,–,–
Oc1ccccc1CC=NC1CCCCC1,–,–,+
